The text below walks through data of PubChem BioAssay (Tox21).

Values without a mark were called inactive. Results filed as inconclusive are left out. Activity calls are given as the source filed them. Unless noted, the call rests on the fitted dose curve; in most records, active means well fitted curve in the direction sought with a large enough effect in the repeat runs; inconclusive means weak or mixed curves; inactive means no such curve, though single readings can be large; an effect the other way counts as inactive or inconclusive.

A short description of experiment [1]: qHTS RealTime-Glo MT Cell Viability Assay in HEK293 cells - 0 hour (AID 1224880). Further: top concentration of the series differs between compounds; nearly all actives have a fitted effect of over 45% in size. The procedure, abridged:
(§1)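 HEK293 cells mixed with RealTime-Glo reagents (NanoLuc plus cell-permeant prosubstrate) at 600 cells/well, preincubated 5 h at 37 C/5% CO2, then given 23 nL compound in DMSO. Nonlytic luminescence from viable cells was read at 0, 8, 16, 24, 32 and 40 h.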
In general terms: qHTS replaces the single test concentration by a dilution series.

Experiment [2] can be described thus: A CellTox Green Cytotoxicity Assay to monitor cytotoxicity in HEK293 cells - 32 hour (AID 1224881). Further: nearly all actives have a fitted effect of over 40% in size. In a few lines: (§2)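 HEK293 cells premixed with CellTox Green dye were seeded at 600 cells/well and left 5 h at 37 C/5% CO2 before pin transfer of 23 nL compound in DMSO. Fluorescence from dye bound to dead-cell DNA was read during 40 h treatment.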
A short description of experiment [3]: A CellTox Green Cytotoxicity Assay to monitor cytotoxicity in HepG2 cells - 0 hour (AID 1224882). Further: nearly all actives have a fitted effect of over 35% in size. In a few lines:
(§3)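 HepG2 cells were seeded together with the CellTox Green dye at 600 cells/well, left 5 h at 37 C/5% CO2, then given compounds in DMSO. Fluorescence from dye bound to dead-cell DNA was read repeatedly over 40 h of treatment at 37 C.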

A short description of experiment [4]: A CellTox Green Cytotoxicity Assay to monitor cytotoxicity in HepG2 cells - 32 hour (AID 1224883). Further: nearly all actives have a fitted effect of over 50% in size. In a few lines: as §3
The nature of experiment [5]: A CellTox Green Cytotoxicity Assay to monitor cytotoxicity in HEK293 cells - 8 hour (AID 1224884). Further: nearly all actives have a fitted effect of over 35% in size. The procedure, abridged:
as §2

Experiment [6] in a line: qHTS RealTime-Glo MT Cell Viability Assay in HepG2 cells - 16 hour (AID 1224885). Further: nearly all actives have a fitted effect of over 50% in size. The procedure, abridged: (§4)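 Cell number in HepG2 cultures estimated from NanoLuc luminescence generated by metabolic reduction of a prosubstrate by living cells. The homogeneous, nonlytic format allowed repeated reads at 0, 8, 16, 24, 32 and 40 h of compound exposure.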
The nature of experiment [7]: qHTS RealTime-Glo MT Cell Viability Assay in HEK293 cells - 24 hour (AID 1224886). Further: top concentration of the series differs between compounds; nearly all actives have a fitted effect of over 50% in size. In a few lines:
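Homogeneous bioluminescent viability format in HEK293 cells (600 cells/well). Following 5 h at 37 C/5% CO2, 23 nL compound was pintooled; the signal was measured repeatedly during 40 h incubation.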

The nature of experiment [8]: qHTS RealTime-Glo MT Cell Viability Assay in HEK293 cells - 8 hour (AID 1224887). Further: top concentration of the series differs between compounds; nearly all actives have a fitted effect of over 50% in size. The procedure, abridged:
as §1

The nature of experiment [9]: A CellTox Green Cytotoxicity Assay to monitor cytotoxicity in HEK293 cells - 16 hour (AID 1224888). Further: nearly all actives have a fitted effect of over 35% in size. The procedure, abridged:
as §2

Experiment [10] is described as follows: qHTS RealTime-Glo MT Cell Viability Assay in HepG2 cells - 0 hour (AID 1224889). Further: nearly all actives have a fitted effect of over 50% in size. The procedure, abridged: as §4
Experiment [11] in a line: A CellTox Green Cytotoxicity Assay to monitor cytotoxicity in HepG2 cells - 8 hour (AID 1224890). Further: nearly all actives have a fitted effect of over 45% in size. In a few lines: as §3
A short description of experiment [12]: qHTS assay to identify small molecule antagonists of the estrogen receptor alpha (ER-alpha) signaling pathway using the BG1 cell line in the presence of 0.1 nM 17-beta-estradiol - cell viability counter screen (AID 1259241). Further: nearly all actives have a fitted effect of over 40% in size. In a few lines:
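VM7Luc4E2, 4,000 cells/well, phenol red-free medium + 10% charcoal-stripped FBS; 24 hr plating; cpd + 0.1 nM E2 final, 22 hr 37C/5% CO2; CellTiter-Fluor 30 min, fluorescence.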

Experiment [13] in a line: qHTS assay to identify small molecule antagonists of the androgen receptor (AR) signaling pathway using the MDA cell line in the presence of 0.5 nM R1881 - cell viability counter screen (AID 1259242). Further: nearly all actives have a fitted effect of over 45% in size. The procedure, abridged: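 MDA-kb2 cells (human breast carcinoma, stably carrying MMTV-luciferase reporter) were exposed to compounds with 0.5 nM R1881 (final) for 16 hr at 37C, 0% CO2; viability then read as live-cell protease fluorescence (CellTiter-Fluor, 30 min) in the same wells.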

In experiment [14] the target is Estrogen receptor (Homo sapiens) (UniProt P03372). The experiment is described as follows: qHTS assay to identify small molecule antagonists of the estrogen receptor alpha (ER-alpha) signaling pathway using the BG1 cell line in the presence of 0.1 nM 17-beta-estradiol (AID 1259244). Further: nearly all actives have a fitted effect of over 50% in size. In a few lines: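 VM7Luc4E2 cells (endogenous full-length ER-alpha, stable 4xERE-luciferase) were grown 5 days in phenol red-free medium with charcoal-stripped FBS, then exposed 22 h at 37C to compounds plus 0.1 nM (final) 17beta-estradiol; ONE-Glo luminescence read-out.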

The nature of experiment [15]: qHTS assay to identify small molecule HDAC inhibitors (AID 1259364). Further: nearly all actives have a fitted effect of over 45% in size. Further: potency means the concentration at half of the fitted maximal effect. On activity change, negative = inhibition: top concentration of the series differs between compounds. In a few lines: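 Wild-type HCT-116 cells were plated overnight, exposed to compounds for 2 h at 37 °C, then given HDAC-Glo class I/II luminogenic reagent for 30 min at room temperature before luminescence was read.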
The nature of experiment [16]: qHTS assay to identify small molecule HDAC inhibitors - cell viability counter screen (AID 1259365). The procedure, abridged:
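Luminescence from CellTiter-Glo, developed 30min at room temperature, reports viability of wild-type HCT-116 cells treated 2hr with compounds at 37 C and 5% CO2 after overnight plating.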

The nature of experiment [17]: qHTS assay to identify small molecule agonists of the sonic hedgehog signaling (Shh) pathway - cell viability counter screen (AID 1259366). Further: nearly all actives have a fitted effect of over 50% in size. The procedure, abridged: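 Cytotoxicity counter screen run in the same wells as the Shh reporter assay. NIH/3T3 cells carrying a Gli1 response element–driven luciferase were treated with DMSO-dissolved compounds for 24hr, and live-cell protease activity was measured with CellTiter-Fluor.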

The nature of experiment [18]: qHTS assay to identify small molecule antagonists of the sonic hedgehog signaling (Shh) pathway - cell viability counter screen (AID 1259367). Further: nearly all actives have a fitted effect of over 55% in size. In a few lines:
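Using CellTiter-Fluor, viability of Gli1-Luc reporter 3T3 cells is read by fluorescence in the wells used for the Shh luciferase assay. Treatment lasts 23 hr with conditioned medium, then reagent 1 hr at 37C.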

For experiment [19], the target named is Androgen receptor (Homo sapiens) (UniProt P10275). The experiment is described as follows: qHTS assay to identify small molecule antagonists of the androgen receptor (AR) signaling pathway using the MDA cell line in the presence of 0.5 nM R1881 (AID 1259243). Further: nearly all actives have a fitted effect of over 50% in size. In a few lines: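 MDA-kb2 human breast carcinoma cells carrying an MMTV-luciferase reporter (AR- and GR-responsive) were plated, rested 5 hr at 37C, dosed with compounds, then stimulated with 0.5 nM R1881 (final) for 16 hr; luminescence was read after ONE-Glo.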

A short description of experiment [20]: qHTS assay to identify small molecule phospholipidosis (PLD) inducers (AID 1259344; active means well fitted curve in the direction sought with a large enough effect; an effect the other way counts as inactive or inconclusive). The procedure, abridged:
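Fluorescent phospholipid staining (LipidTOX Red) measured by automated microscopy in fixed HepG2 cells after 24 h treatment; nuclei counterstained with Hoechst 33342; amiodarone as reference inducer.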
On the % scale 0 is the no-effect control and ±100 the full control effect.

Chain of Androgen receptor (Homo sapiens) (P10275 whole entry, looked up): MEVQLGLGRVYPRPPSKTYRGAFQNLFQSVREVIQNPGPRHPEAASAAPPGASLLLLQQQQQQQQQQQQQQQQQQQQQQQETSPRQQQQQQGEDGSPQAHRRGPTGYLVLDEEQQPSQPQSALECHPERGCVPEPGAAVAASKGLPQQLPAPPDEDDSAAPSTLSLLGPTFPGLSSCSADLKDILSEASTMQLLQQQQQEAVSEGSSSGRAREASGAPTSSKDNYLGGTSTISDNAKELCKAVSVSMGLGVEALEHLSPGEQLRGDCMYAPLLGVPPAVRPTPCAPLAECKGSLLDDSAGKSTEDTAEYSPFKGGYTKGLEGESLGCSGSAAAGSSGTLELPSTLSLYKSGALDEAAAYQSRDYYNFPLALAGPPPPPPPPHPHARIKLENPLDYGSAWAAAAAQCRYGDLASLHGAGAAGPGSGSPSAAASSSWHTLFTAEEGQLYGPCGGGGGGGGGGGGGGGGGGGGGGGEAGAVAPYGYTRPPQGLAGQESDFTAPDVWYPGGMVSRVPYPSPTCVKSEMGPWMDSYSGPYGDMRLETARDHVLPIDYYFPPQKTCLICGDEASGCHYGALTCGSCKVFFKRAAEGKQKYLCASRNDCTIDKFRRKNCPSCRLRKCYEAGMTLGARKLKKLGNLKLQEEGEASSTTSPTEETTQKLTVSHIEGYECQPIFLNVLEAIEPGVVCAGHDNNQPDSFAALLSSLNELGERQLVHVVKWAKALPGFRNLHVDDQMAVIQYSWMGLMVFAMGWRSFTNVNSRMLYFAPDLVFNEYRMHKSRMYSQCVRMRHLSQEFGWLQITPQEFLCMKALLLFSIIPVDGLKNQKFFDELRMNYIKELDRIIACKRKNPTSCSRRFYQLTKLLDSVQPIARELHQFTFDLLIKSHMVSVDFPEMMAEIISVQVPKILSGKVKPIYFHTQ
Chain of Estrogen receptor (Homo sapiens) (P03372 whole entry, looked up): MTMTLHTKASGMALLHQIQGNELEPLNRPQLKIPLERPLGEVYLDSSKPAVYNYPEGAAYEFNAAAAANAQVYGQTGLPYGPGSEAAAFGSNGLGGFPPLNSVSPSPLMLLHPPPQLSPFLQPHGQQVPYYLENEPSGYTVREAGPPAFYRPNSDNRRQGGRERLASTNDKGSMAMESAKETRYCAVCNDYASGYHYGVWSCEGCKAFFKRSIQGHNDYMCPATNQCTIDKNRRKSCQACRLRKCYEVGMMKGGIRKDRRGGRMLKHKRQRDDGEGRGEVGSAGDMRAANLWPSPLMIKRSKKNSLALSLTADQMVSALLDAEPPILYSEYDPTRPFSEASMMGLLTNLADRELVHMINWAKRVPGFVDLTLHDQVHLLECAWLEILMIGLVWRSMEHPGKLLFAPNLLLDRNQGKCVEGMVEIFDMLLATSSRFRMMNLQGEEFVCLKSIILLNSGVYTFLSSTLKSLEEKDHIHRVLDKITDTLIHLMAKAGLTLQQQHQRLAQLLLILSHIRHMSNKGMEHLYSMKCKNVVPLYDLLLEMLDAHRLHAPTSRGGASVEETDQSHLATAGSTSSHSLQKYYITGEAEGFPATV

As for `COc1ccc(N=[N+]([O-])c2ccc(OC)cc2)cc1`, the molecule was called inactive in experiment [1], in experiment [6], in experiment [12], in experiment [13], in experiment [14] and in experiment [16]. Further, the call in [18] was inactive. Moreover, the Potency result in experiment [2], in experiment [3], in experiment [4], in experiment [5], in experiment [7] and in experiment [8] was “inactive” throughout. Besides, the Potency result in experiment [9], in experiment [10], in experiment [11] and in [17] was “inactive” throughout. Moreover, the Potency in experiment [15] is 1.08 µM (active).
In the case of `CNc1ncnc2nc[nH]c12`, the call in experiment [1], in experiment [6], in experiment [12], in [13], in [14] and in [16] was inactive. Further, the molecule was called inactive in experiment [18]. Also, the Potency result in experiment [2], in [3], in experiment [4], in experiment [5], in experiment [7] and in [8] was “inactive” throughout. Further, the Potency entry in [9], in [10], in experiment [11], in experiment [15] and in [17] was “inactive” in each case.
For `CC(=O)OC(C)(C)C`, the molecule was called inactive in experiment [1], in [6], in experiment [12], in experiment [13], in experiment [14] and in experiment [16]. In experiment [18], the call was inactive. Further, the Potency result in [2], in experiment [3], in [4], in experiment [5], in experiment [7] and in experiment [8] was “inactive” throughout. In addition, the Potency result in experiment [9], in [10], in experiment [11], in experiment [15] and in experiment [17] was “inactive” throughout.
`O=C1CC2(CCCC2)CC(=O)N1`: the molecule was classed as inactive in [1], in [6], in experiment [12], in [13], in experiment [14] and in [16]. Besides, in [18], the molecule was classed as inactive. Further, the Potency result in [2], in experiment [3], in [4], in experiment [5], in experiment [7] and in experiment [8] was “inactive” in each case. The Potency entry in experiment [9], in experiment [10], in [11], in [19] and in experiment [15] was “inactive” in each case.
Regarding `C=C(C)C(=O)OCCCCCCCCCCCCCCCCCC`, the activity change, negative = cytotoxicity in experiment [1] was 4.5% [at 15.8 µM]; in [7], 11.4% [at 15.8 µM]; in [8], 4.13% [at 15.8 µM]; in [10], -1.29% [at 15.8 µM]; in [12] it was 10.5% [at 19 µM]; in experiment [16], 3.83% [at 19 µM]. Besides, the cytotoxicity increase in experiment [2] is 3.44% [at 15.8 µM]; in experiment [4] it was -0.434% [at 15.8 µM]; in experiment [5], -3.54% [at 15.8 µM]; in [11], 0.0012% [at 15.8 µM]. Further, the cytotoxicity in experiment [3] was 0.514% [at 15.8 µM]. Besides, in experiment [6], the activity change, negative = cytotoxic was 0.444% [at 15.8 µM]. In experiment [9], the activity change was 0.239% [at 15.8 µM, active compounds read high]. Also, the viability change, negative = cytotoxic was 1.71% [at 19 µM] in [13], -3.3% [at 19 µM] in experiment [17] and -2.33% [at 19 µM] in experiment [18]. Further, the results for the activity change, negative = inhibition in [14] and in experiment [15] were 9.23% [at 19 µM] and 1.5% [at 19 µM], respectively.
As for `NS(=O)(=O)c1cc2c(cc1C(F)(F)F)NC(Cc1ccccc1)NS2(=O)=O` (configuration not stated), the result in [1], in experiment [6], in experiment [12], in experiment [13], in experiment [16] and in experiment [18] was inactive. For the same molecule, the Potency entry in experiment [2], in [3], in experiment [4], in [5], in [7] and in [8] was “inactive” each time. The Potency result in experiment [9], in [10], in experiment [11], in [19], in experiment [20] and in [15] was “inactive” in each case.
Turning to `CCOC(=O)Nc1ccc2c(c1)N(C(=O)CCN1CCOCC1)c1ccccc1S2`, the molecule was classed as inactive in [1], in [6], in experiment [12], in [13], in experiment [14] and in [18]. Moreover, the Potency entry in experiment [2], in experiment [3], in experiment [4], in experiment [5], in experiment [7] and in experiment [8] was “inactive” in each case. Besides, the Potency result in experiment [9], in experiment [10], in experiment [11], in experiment [19], in experiment [20] and in experiment [15] was “inactive” throughout. Further, the Potency entry in experiment [17] was “inactive”.
